The results in this text go back to PubChem BioAssay (NCATS).

Structures are written as SMILES. Records with an inconclusive call do not appear. Entries that show only a call come without a potency. Unmarked numbers belong to inactive results. The source made the active and inactive calls. The call rests on the fitted dose curve; in most records, active means well fitted inhibition curve with a large enough effect; inconclusive means small, poorly fitted or top-dose-only effect; inactive means flat fitted curve, though single readings scatter.

Calcium and integrin-binding protein 1 (Homo sapiens), sequence (Q99828 whole entry, looked up): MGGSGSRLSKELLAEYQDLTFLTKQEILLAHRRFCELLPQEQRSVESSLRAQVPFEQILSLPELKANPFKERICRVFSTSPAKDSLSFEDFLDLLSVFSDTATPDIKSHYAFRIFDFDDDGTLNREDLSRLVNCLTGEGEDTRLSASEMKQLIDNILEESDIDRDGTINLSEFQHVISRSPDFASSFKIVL

This experiment concerns the target Calcium and integrin-binding protein 1 (Homo sapiens) (UniProt Q99828). The experiment in a line: Primary qHTS for Identification of Calcium Integrin Binding Protein 1 (CIB1) Competitor (AID 1508620). Further: top concentration of the series differs between compounds. Particulars: CIB1-GST / FITC-alphaIIb peptide fluorescence polarization; series mostly up to 114 µM. In short, it runs like this:
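Fluorescence polarization competition: GST-tagged CIB1 (1 uM final) preincubated with compound 15 min at room temperature, then FITC-labelled alphaIIb peptide (100 nM final) added. After 15 min at room temperature, polarization read at Ex 480/Em 540.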
A general note: Quantitative high-throughput screening tests each substance at several concentrations.
With `COC(=O)C1=CO[C@@H](O[C@@H]2O[C@H](CO)[C@@H](O)[C@H](O)[C@H]2O)[C@@H]2C(CO)=CC[C@]12O`, the Potency entry was “inactive”. `COc1cc2c(cc1OC)N1C(=O)C[C@]34C=CCN5CC[C@@H]2[C@@H](CC3)[C@]514`: the Potency result is “inactive”. Same read-out and setting: as for `O=C(O)Cc1ccc2oc(-c3ccc(NC(=O)/C=C/c4ccc(Br)cc4)c(F)c3)nc2c1`, the entry is “inactive”; as for `CCOc1cc(CC(=O)NC(CC(C)C)c2ccccc2N2CCCCC2)ccc1C(=O)O` (configuration not stated), “inactive”.

For the compound `C=CC1C(OC2OC(CO)C(O)C(O)C2O)OC=C(C(=O)OC)C1CC(=O)OCC1C(C)C(O)CC1C(CO)COC(=O)CC1C(C(=O)O)=COC(OC2OC(CO)C(O)C(O)C2O)/C1=C\C` (configuration not stated), the Potency entry was “inactive”. On the same count and under the same terms, the result for `Cc1cc(OCc2nnc(SC3CCCC3)n2-c2cccnc2)ccc1-c1ccc(S(C)(=O)=O)cc1` reads “inactive”; that for `CC1(C)[C@@H](O)CC[C@]2(C)[C@H]3CC=C4[C@@H]5C[C@](C)(C(=O)O)CC[C@]5(C)CC[C@@]4(C)[C@]3(C)CC[C@@H]12`, “inactive”; that for `CN(C)CC1CCOC1(c1ccccc1)c1ccccc1` (configuration not stated), “inactive”. On the same count and under the same terms, as for `CC(CO)C1CCC2(C)CC3C(CO)CC(O)C3C(C)(O)C/C=C/12` (configuration not stated), the entry is “inactive”.

With `CCC(C)/C=C(C)/C=C/c1cc2c(cn1)C(=O)C(C)(OC(C)=O)C(O)=C2Cl` (configuration not stated), the Potency result is “inactive”. Still for that read-out and setting: as for `Cc1cn(C2C=CC(CO)O2)c(=O)[nH]c1=O` (configuration not stated), the entry is “inactive”. With `O=C(CO)[C@@H](O)[C@H](O[C@@H]1O[C@H](CO)[C@H](O)[C@H](O)[C@H]1O)[C@H](O)CO`, the Potency result is “inactive”. Same read-out and setting: the result for `CC(C)[C@@H]1C(=O)N(S(C)(=O)=O)[C@@H]2CCN(C(=O)/C=C/CN3CCCCC3)[C@H]21` reads “inactive”; that for `C/C=C(\C)C(=O)OCC1OC(OC2OC(COC(=O)/C(C)=C/C)C(OC3OC(CO)C(OC(=O)/C(C)=C/C)C(OC(=O)/C(C)=C/C)C3O)C(O)C2O)C(O)C(O)C1OC1OC(CO)C(OC(=O)/C(C)=C/C)C(OC(=O)/C(C)=C/C)C1O` (configuration not stated), “inactive”; that for `C[C@@H]1CCN(C(=O)N2CCCC2)C[C@@H]1N(C)c1ncnc2[nH]ccc12`, “inactive”. On the same count and under the same terms, the result for `C[C@]12C[C@@H](O)[C@@H]3C[C@@]1(O[C@@H]1O[C@H](CO)[C@@H](O)[C@H](O)[C@H]1O)[C@]3(COC(=O)c1ccccc1)C(=O)O2` reads “inactive”; that for `C/C1=C\CCC(C)CCO[C@@H]2O[C@H](CO[C@@H]3OC[C@H](O)[C@H](O)[C@H]3OC1=O)[C@@H](O)[C@H](O)[C@H]2O` (some centres not stated), “inactive”.

In the case of `O=C(CN1C(=O)C2(CCCC2)NCC1c1cc(F)cc(F)c1)Nc1ccc2c(c1)CC1(C2)C(=O)Nc2ncccc21` (configuration not stated), the Potency result was “inactive”. Same read-out and setting: the result for `CC[C@H]1OC(=O)[C@H](C)[C@@H](O[C@H]2C[C@@](C)(OC)[C@@H](O)[C@H](C)O2)[C@H](C)[C@@H](O[C@@H]2O[C@H](C)C[C@H](N(C)C)[C@H]2O)[C@](C)(O)C[C@@H](C)C(=O)[C@H](C)[C@H]2OC(=O)O[C@@]21C` reads “inactive”. As for `CC(CCC1(O)OC2CC3C4CCC5CC(O[C@@H]6O[C@H](CO)[C@@H](O)[C@H](O)[C@H]6O[C@@H]6O[C@@H](C)[C@H](O)[C@@H](O)[C@H]6O)C(O)CC5(C)C4CCC3(C)C2C1C)CO[C@@H]1O[C@H](CO)[C@@H](O)[C@H](O)[C@H]1O` (some centres not stated), the Potency entry was “inactive”. The same measure, in the same setting: as for `CNS(=O)(=O)CC1CCC(N(C)c2ncnc3[nH]ccc23)CC1` (configuration not stated), the entry is “inactive”. The same measure, in the same setting: as for `O=C(CCc1ccccc1)N1CCC(O)(Cn2cnc3cc(Cl)ccc3c2=O)CC1`, the entry is “inactive”; as for `COc1ncc(Nc2ncc([C@H](C)N3CCN(S(C)(=O)=O)CC3)cc2-c2nc(C)nc(N)n2)cc1F`, “inactive”; as for `N#CC(c1ccnc(OCc2ccc(CN3CCOCC3)cc2)n1)c1nc2ccccc2s1` (configuration not stated), “inactive”. Same read-out and setting: as for `O=C(O)c1cccc(S(=O)(=O)N2CCc3ccccc3C2)c1`, the entry is “inactive”. As for `C[C@@H]1O[C@@H](O[C@@H]2[C@@H](O)[C@H](O[C@H]3[C@H](O[C@H]4CC[C@@]5(C)C(CC[C@]6(C)C5CC=C5[C@@H]7CC(C)(C)CC[C@]7(C(=O)O[C@@H]7O[C@H](CO)[C@@H](O)[C@H](O)[C@H]7O[C@@H]7O[C@@H](C)[C@H](O[C@@H]8O[C@@H](C)[C@H](O)[C@@H](O)[C@H]8O)[C@@H](O)[C@H]7O)CC[C@]56C)[C@@]4(C)CO)O[C@H](C(=O)O)[C@@H](O)[C@@H]3O)O[C@H](CO)[C@H]2O)[C@H](O)[C@H](O)[C@H]1O` (some centres not stated), the activity change, negative = inhibition was 4.5% [at 12.4 µM]. Consider `COC1=CC(=O)CC(C)C12Oc1cc(OC)cc(O)c1C2=O` (configuration not stated), for which the Potency result was “inactive”.
